Reference: PubChem BioAssay (NCATS)
“And” between values parts separate entries of the source, which are not always exact repeats. Equal values may be shown once. Results filed as inconclusive are left out. The source made the active and inactive calls. Unless noted, calls follow the shape of the dose curve; as a rule, active = well fitted curve in the direction sought with a large enough effect; inconclusive = small, poorly fitted or top-dose-only effect, or another doubt; inactive = no such curve, though single readings can be large; an effect the other way counts as inactive or inconclusive.

Assays:
[1] = biological target: Cellular tumor antigen p53 (Homo sapiens) (UniProt P04637); test: Primary qHTS for small molecule compounds that upregulate eGFP-tagged delta133p53alpha (in N-terminal) cells. (AID 2060322); conditions: NCI-H358 eGFP-delta133p53alpha fluorescence, 24 h; activation: hits give high values;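 also: cells pre-induced with doxycycline then dosed without doxycycline; series mostly up to about 56 µM; 0% = DMSO vehicle and 100% = reference activator; nearly all actives have a fitted effect of over 75% in size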
Sequence of Cellular tumor antigen p53 (Homo sapiens) (P04637 whole entry, looked up): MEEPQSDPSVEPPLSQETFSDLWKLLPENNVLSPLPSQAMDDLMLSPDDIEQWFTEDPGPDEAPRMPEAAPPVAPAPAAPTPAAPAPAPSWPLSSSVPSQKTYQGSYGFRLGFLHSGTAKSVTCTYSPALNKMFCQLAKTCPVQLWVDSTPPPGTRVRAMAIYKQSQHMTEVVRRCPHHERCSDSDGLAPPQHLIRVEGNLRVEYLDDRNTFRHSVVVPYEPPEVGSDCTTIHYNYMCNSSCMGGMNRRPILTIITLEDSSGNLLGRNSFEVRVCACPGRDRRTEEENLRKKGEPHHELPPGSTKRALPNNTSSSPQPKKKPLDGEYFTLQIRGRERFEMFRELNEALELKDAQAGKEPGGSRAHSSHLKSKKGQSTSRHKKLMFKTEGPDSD
Procedure, shortened: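 NCI-H358 cells pre-induced 24 h with 10 ng/ml doxycycline for eGFP-delta133p53alpha, plated dox-free and exposed 24 h at 37C to titrated compounds. Fixed, Hoechst-stained; gated GFP peak intensity by laser scanning cytometry, normalized to DMSO (0%) and 57.5 uM 5-azacytidine (100%).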

[2] = biological target: Cellular tumor antigen p53 (Homo sapiens) (UniProt P04637); test: Primary qHTS for small molecule compounds that upregulate eGFP-tagged delta133p53alpha (in C-terminal) cells. (AID 2060324);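 also: 0% = DMSO wells and 100% = 57.5 µM 5-azacytidine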
Procedure, shortened: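 Concentration-response screen: compounds titrated onto pre-induced NCI-H358 D133p53a-eGFP cells, incubated one day, fixed with 3.5% PFA. Per-cell GFP peak intensity was gated, then normalized against intraplate controls.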

[3] = biological target: Aldehyde dehydrogenase, mitochondrial (Homo sapiens) (UniProt P05091); test: qHTS for Inhibitors of the Aldehyde Dehydrogenase Family (ALDH2) Validation screens (AID 2061302; active = well fitted inhibition curve with a large enough effect; title and protocol of this record describe different tests; also: potency is read from the fitted curve at half-maximal effect)
[4] = biological target: Aldehyde dehydrogenase 1A1 (Homo sapiens) (UniProt P00352); test: qHTS for Inhibitors of the Aldehyde Dehydrogenase Family (ALDH1A1) Confirmatory screens (AID 2061316); also: potency is read from the fitted curve at half-maximal effect; nearly all actives have a fitted effect of over 65% in size
[5] = BET inhibitor-based combinations targeting novel dependencies in MECOM-rearranged (r) AML: SET-2 cell line (AID 2202231); conditions: SET-2 AML cells viability, CellTiter-Glo luminescence, 48 h; viability: hits give low values, series mostly up to about 46 µM;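 also: plate controls were DMSO treated cells for no effect and wells without cells for full effect; nearly all actives have a fitted effect of over 35% in size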
Procedure, shortened: (§1)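 Viability of cells (500 per well) is scored by luminescent CellTiter-Glo at 48 hr post-dosing. Eleven-point titrations are normalized to DMSO and empty controls and reduced to AUC values.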

[6] = BET inhibitor-based combinations targeting novel dependencies in MECOM-rearranged (r) AML: OCI-AML3 cell line (AID 2202232); conditions: Potency: OCI-AML3 viability; also: nearly all actives have a fitted effect of over 35% in size; also: potency is read from the fitted curve at half-maximal effect
Procedure, shortened: as §1

[7] = BET inhibitor-based combinations targeting novel dependencies in MECOM-rearranged (r) AML: MV-4-11 cell line (AID 2202233); also: nearly all actives have a fitted effect of over 45% in size; also: potency is read from the fitted curve at half-maximal effect
Procedure, shortened: (§2)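 Using pin-tool transfer, drugs were added in 11 doses to cells (500/well), incubated 48 hr, and assessed with CellTiter-Glo. Z-AUC is a mean-centring transformation applied separately to each screened line.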

[8] = BET inhibitor-based combinations targeting novel dependencies in MECOM-rearranged (r) AML: HNT-34 cell line (AID 2202234); also: nearly all actives have a fitted effect of over 35% in size; also: potency is read from the fitted curve at half-maximal effect
Procedure, shortened: as §2

[9] = BET inhibitor-based combinations targeting novel dependencies in MECOM-rearranged (r) AML: UCSD-AML1 cell line (AID 2202235);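 also: series mostly up to about 46 µM; plate controls were DMSO vehicle wells for no effect and blank wells for full effect; nearly all actives have a fitted effect of over 40% in size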
Procedure, shortened: as §2

[10] = BET inhibitor-based combinations targeting novel dependencies in MECOM-rearranged (r) AML: AML-191 cell line (AID 2202236; also: nearly all actives have a fitted effect of over 35% in size; also: potency is read from the fitted curve at half-maximal effect)
Procedure, shortened: as §1

[11] = BET inhibitor-based combinations targeting novel dependencies in MECOM-rearranged (r) AML: AML-194 cell line (AID 2202237;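 also: plate controls were vehicle wells for no effect and wells without cells for full effect; nearly all actives have a fitted effect of over 40% in size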)
Procedure, shortened: as §1

[12] = biological target: Retinaldehyde dehydrogenase 3 (Homo sapiens) (UniProt P47895); test: qHTS for Inhibitors of the Aldehyde Dehydrogenase Family (ALDH1A3) Validation screen (AID 2061312); also: % is scaled to controls: 0 for no effect and ±100 for the full control effect; nearly all actives have a fitted effect of over 45% in size

Cc1ccc2c(c1)C(N1CCN(C)CC1)=Nc1cccnc1N2
active: Potency [4] 12.7 µM
inactive: activation [1] 13.7% | Potency [2] | Potency [3]

NCCc1cnc[nH]1
active: Potency [7] 8.33 µM
inactive: activation [1] -5.21% and -25.1% and -31.8% | Potency [2] | Potency [3] | viability [5] 93.4% | Potency [6] | Potency [8] | Potency [9] | Potency [10] | Potency [11]

NC12CC3CC(CC(C3)C1)C2
inactive: activation [1] 1.69% and 3.9% | Potency [2] | Potency [3] | Potency [12] | Potency [7] | Potency [8] | Potency [9] | Potency [10]

C[C@H](Cc1ccc(O)c(O)c1)[C@@H](C)Cc1ccc(O)c(O)c1
inactive: activation [1] 8.19% | Potency [2]
active: Potency [3] 15.8 µM | Potency [6] 3.32 µM | Potency [7] 2.95 µM | Potency [8] 8.33 µM | Potency [10] 11.8 µM

COc1ccccc1OCC(O)CN1CCN(CC(=O)Nc2c(C)cccc2C)CC1 (stereo unspecified)
inactive: activation [1] -19.2% and 6.83% and -14.1% | Potency [2] | Potency [3] | viability [5] 110% | Potency [7] | Potency [8] | Potency [10] | Potency [11]

CC[N+](CC)(CC)CCOc1cccc(OCC[N+](CC)(CC)CC)c1OCC[N+](CC)(CC)CC
inactive: activation [1] -9.51% and 5.08% and -25.7% | Potency [2] | Potency [3] | viability [5] 113% | Potency [7] | Potency [8] | Potency [10] | Potency [11]

Cc1cc(C(C)(C)C)cc(C)c1CC1=NCCN1
active: Potency [7] 18.6 µM
inactive: activation [1] 4.18% and 6.06% and -36% | Potency [2] | Potency [3] | Potency [12] | Potency [11]
